Set-up in all cases: species or system human, MV4-11 + K-562 + COLO205 + SK-N-BE2 + OVCAR-8
One assay has as its system PIK3C2A. As to conditions: read-out: apparent Kd, n = 1.
The test system of the next assay is SLK. The note with it: read-out: apparent Kd, n = 1.
For a further assay, the system named is NNT. The note with it: read-out: apparent Kd, n = 1.
A further assay has as its system CSNK1G1. The note with it: read-out: apparent Kd; compound concentrations:100 nM and 1000 nM (sheet 'Samples'); n = 1.
In a further assay the test system is BRAF. The note with it: read-out: apparent Kd; compound concentrations:100 nM and 1000 nM (sheet 'Samples'); n = 1.
In another assay the test system is ERN2. The note with it: read-out: apparent Kd; compound concentrations:100 nM and 1000 nM (sheet 'Samples'); n = 1.
A further assay concerns MAP4K2. As to conditions: read-out: apparent Kd, n = 1.
The test system of the next assay is STK4. As to conditions: read-out: apparent Kd, compound concentrations: 100 nM and 1000 nM (sheet 'Samples'), n = 1.
For another assay, the system named is CSNK1E. The note with it: read-out: apparent Kd, n = 1.
The next assay concerns MELK. The note with it: read-out: apparent Kd; compound concentrations: 100 nM and 1000 nM (sheet 'Samples'), CATDS: 9.6320632964756892E-3; n = 1.
The next assay relates to ILK. As to conditions: read-out: apparent Kd, n = 1.
The next assay has as its system PRKAG2. As to conditions: read-out: apparent Kd, n = 1.
The next assay deals with CDK6. As to conditions: read-out: apparent Kd, n = 1.
A further assay concerns MAP3K11. The note with it: read-out: apparent Kd; compound concentrations:100 nM and 1000 nM (sheet 'Samples'); n = 1.
For a further assay, the system named is PRKAA2. The note with it: read-out: apparent Kd, n = 1.
For a further assay, the system named is STRADA. The note with it: read-out: apparent Kd, n = 1.
The next assay deals with VDAC3. As to conditions: read-out: apparent Kd, n = 1.
For the next assay, the system named is PIK3C3. As to conditions: read-out: apparent Kd; compound concentrations:100 nM and 1000 nM (sheet 'Samples'); n = 1.
The mark [1] stands for this setting: compound concentrations:100 nM and 1000 nM (sheet 'Samples').

Each structure is given as a SMILES string. Read-outs that look alike come from different tables or passages of the source.

The text below walks through data of article PMC11062922 (Nature Chemical Biology, 2023).

As to `O=S(=O)(CCOCc1ccc(-c2ccc3ncnc(Nc4ccc(OCc5cccc(F)c5)c(Cl)c4)c3c2)o1)c1ccccc1` [GW615311X], the potency estimated from few doses with PIK3C2A (compound concentrations: 100 nM and 1000 nM (sheet 'Samples'), CATDS: 2.34385173398927E-2) is 2050 nM. As to `COc1cc2ncn(-c3cc(OCc4cccs4)c(C(N)=O)s3)c2cc1OC` [GSK312948A], in the assay on SLK (setting [1]), the potency estimated from few doses is 262 nM. With `O=S(=O)(c1ccc(-c2ccnc3[nH]ccc23)cc1)N1CCCC1` [GSK846226A], the potency estimated from few doses with NNT (setting [1]) was 2150 nM. On to `Nc1nc(N)c2nc(-c3ccccc3)[nH]c2n1` [SKF-12778], for which the potency estimated from few doses with CSNK1G1 was 924 nM; in the assay with PIK3C2A (setting [1]), 2130 nM. Turning to `CC(C)c1nc(-c2ccc(F)c(NS(=O)(=O)c3c(F)cccc3F)c2)c(-c2ccnc(Nc3ccc(N4CCOCC4)nc3)n2)s1` [GSK1804250A], the potency estimated from few doses in the assay on BRAF was 939 nM; in the assay with ERN2 it was 1120 nM.

In the case of `Nc1ncc(-c2cn[nH]c2)c2scc(-c3ccc4c(c3)CCN4C(=O)Cc3ccccc3)c12` [GSK2593067A], the potency estimated from few doses with MAP4K2 (compound concentrations: 100 nM and 1000 nM (sheet 'Samples'), CATDS: 0.15564611372576101) was 200 nM; in the assay on STK4 (CATDS: 7.8104026917421798E-2), 768 nM. With `Fc1ccc(-c2c(-c3ccncc3)[nH]c3nccnc23)cc1` [RO1155697-000], the potency estimated from few doses in the assay with CSNK1E (setting [1]) was 52.8 nM. `CN1CCc2ccc(Nc3nccc(-c4c(-c5cccc(NC(=O)c6c(F)cccc6F)c5)nc5ccccn45)n3)cc2C1.Cl` [GSK1010829B]: in the assay with STK4 (CATDS: 3.6315985659661598E-2), the potency estimated from few doses was 1170 nM. As for `CNC(=O)c1ccccc1Nc1nc(Nc2cccc(CS(C)(=O)=O)c2)ncc1C.O=CO` [GSK1520489A], the potency estimated from few doses was 1610 nM with MELK; 107 nM in the assay with SLK (compound concentrations: 100 nM and 1000 nM (sheet 'Samples'), CATDS: 2.2249249802163501E-2).

On to `CC(=O)c1c(-c2ccncc2)[nH]c(-c2ccncc2)c1C` [GW493036X], for which the potency estimated from few doses in the assay on CSNK1G1 is 717 nM. As for `Cc1ccc(-n2nc(C(C)(C)C)cc2NC(=O)Nc2ccc(OCCN3CCOCC3)cc2)cc1` [BIRB0876BS], the potency estimated from few doses with ILK (setting [1]) was 1870 nM. Regarding `COc1cc2ncn(-c3cc(OCc4sccc4Cl)c(C(N)=O)s3)c2cc1OC` [GSK448459A], the potency estimated from few doses in the assay on MAP4K2 (setting [1]) was 827 nM; in the assay on SLK (setting [1]), 434 nM.

Turning to `COc1cc2ncn(-c3cc(O[C@H](C)c4ccccc4Cl)c(C(N)=O)s3)c2cc1OC` [GSK237701A], the potency estimated from few doses is 1520 nM in the assay on PRKAG2 (setting [1]) and 782 nM in the assay on SLK (setting [1]). With `Cc1ccc(NC(=O)c2ccc(Cl)cc2)cc1-c1ccc(C(=O)Nc2ccncc2)cc1` [GSK1398467A], the potency estimated from few doses in the assay on NNT (compound concentrations: 100 nM and 1000 nM (sheet 'Samples'), CATDS: 0.228122835279086) was 956 nM. Consider `Nc1c(C(=O)c2ccccc2)cnn1-c1ccc(F)cc1` [RO1151246-000], for which the potency estimated from few doses with CDK6 (setting [1]) is 2120 nM; in the assay on MAP3K11, 1920 nM; in the assay with PIK3C2A (setting [1]) it was 1660 nM; with PRKAA2 (setting [1]) it was 1780 nM; with STRADA (setting [1]) it was 1830 nM.

As to `Cn1cc(C2=C(c3cn(CCCCCO)c4ccccc34)C(=O)NC2=O)c2ccccc21` [RO0318053-000], in the assay on PRKAA2 (compound concentrations: 100 nM and 1000 nM (sheet 'Samples'), CATDS: 8.4372577909481605E-2), the potency estimated from few doses is 1450 nM.

In the case of `COc1ccc(C2=C(c3cn(C)c4ccccc34)C(=O)NC2=O)cc1OC` [RO3206363-000], the potency estimated from few doses is 166 nM in the assay with STK4 (CATDS: 7.8788816860825395E-2); 2050 nM in the assay on STRADA (compound concentrations: 100 nM and 1000 nM (sheet 'Samples'), CATDS: 3.11031335260477E-2). Take `Fc1cccc(COc2ccc(Nc3ncncc3C#Cc3ccccc3)cc2Cl)c1` [GW651576X]: the potency estimated from few doses was 1010 nM in the assay with ILK (compound concentrations: 100 nM and 1000 nM (sheet 'Samples'), CATDS: 6.7664406837509503E-2); 1770 nM in the assay with NNT (compound concentrations: 100 nM and 1000 nM (sheet 'Samples'), CATDS: 5.0215020986353498E-2); 1670 nM with PRKAG2 (compound concentrations: 100 nM and 1000 nM (sheet 'Samples'), CATDS: 5.1701945188740897E-2). On to `COc1cc(F)c(F)c(F)c1C(=O)c1cnc(NC2CCN(S(C)(=O)=O)CC2)nc1N` [RO4600703-000], for which the potency estimated from few doses in the assay on SLK (setting [1]) is 471 nM. Consider `Clc1ccc(-c2nn3ncccc3c2-c2ccnc(Nc3ccccc3)n2)cc1` [GW829055X], for which the potency estimated from few doses in the assay with ILK (compound concentrations: 100 nM and 1000 nM (sheet 'Samples'), CATDS: 5.2015680047351402E-2) is 690 nM; in the assay on NNT (compound concentrations: 100 nM and 1000 nM (sheet 'Samples'), CATDS: 0.15486403103885801), 130 nM; in the assay on PRKAG2 (compound concentrations: 100 nM and 1000 nM (sheet 'Samples'), CATDS: 5.2406473036639797E-2) it was 681 nM; in the assay on VDAC3 (compound concentrations: 100 nM and 1000 nM (sheet 'Samples'), CATDS: 4.3121960870331599E-2), 997 nM. In the case of `CCCN1CCC(Oc2cc(Nc3nc(Nc4cccc(F)c4C(N)=O)c4cc[nH]c4n3)c(OC)cc2Cl)CC1` [GSK1713088A], the potency estimated from few doses in the assay on CDK6 (compound concentrations: 100 nM and 1000 nM (sheet 'Samples'), CATDS: 0.18030383020801999) was 2000 nM. Consider `COc1ccc(COc2ccc(Cc3cnc(N)nc3N)cc2OC)cc1` [GW632580X], for which, in the assay on NNT (setting [1]), the potency estimated from few doses was 1910 nM. For the compound `Fc1ccc(-c2ncn(C3CCNCC3)c2-c2ccnc(Oc3ccc4c(c3)OCO4)n2)cc1` [SB-250715], the potency estimated from few doses is 811 nM in the assay with CSNK1E (setting [1]) and 834 nM in the assay with VDAC3 (setting [1]).

Consider `NC(=O)c1cccnc1COc1cc(-c2ccc(N3CCOCC3)nc2)cc2ncccc12` [BI01125081], for which the potency estimated from few doses is 1890 nM in the assay with MAP3K11 and 1260 nM in the assay on PIK3C3. Regarding `Nc1ncnc2c1ncn2-c1cccc(F)c1` [SKF-97560], the potency estimated from few doses is 1600 nM in the assay on CSNK1E (compound concentrations: 100 nM and 1000 nM (sheet 'Samples'), CATDS: 3.1298508243452101E-2); 1310 nM with SLK (compound concentrations: 100 nM and 1000 nM (sheet 'Samples'), CATDS: 3.3087406541094599E-2).
